Molecules are shown by their SMILES. The list shows a part of the results. The source made the active and inactive calls.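 How the source made its calls: active means current increase at least 3 SD of the untreated controls above them in both duplicate recordings; inactive means the rest.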

This assay deals with Potassium voltage-gated channel subfamily KQT member 2 (Rattus norvegicus) (UniProt O88943). As to the kind of experiment: W236L mutant KCNQ2 current enhancers – cell-based, rat KCNQ2 W236L, CHO, automated patch clamp, mechanism study for KCNQ2 potentiator project (AID 2558). The following applies: at 25 µM. On the technique in general: In patch-clamp work, channel activity is measured electrically.
Sequence of Potassium voltage-gated channel subfamily KQT member 2 (Rattus norvegicus) (O88943 whole entry W236L, looked up): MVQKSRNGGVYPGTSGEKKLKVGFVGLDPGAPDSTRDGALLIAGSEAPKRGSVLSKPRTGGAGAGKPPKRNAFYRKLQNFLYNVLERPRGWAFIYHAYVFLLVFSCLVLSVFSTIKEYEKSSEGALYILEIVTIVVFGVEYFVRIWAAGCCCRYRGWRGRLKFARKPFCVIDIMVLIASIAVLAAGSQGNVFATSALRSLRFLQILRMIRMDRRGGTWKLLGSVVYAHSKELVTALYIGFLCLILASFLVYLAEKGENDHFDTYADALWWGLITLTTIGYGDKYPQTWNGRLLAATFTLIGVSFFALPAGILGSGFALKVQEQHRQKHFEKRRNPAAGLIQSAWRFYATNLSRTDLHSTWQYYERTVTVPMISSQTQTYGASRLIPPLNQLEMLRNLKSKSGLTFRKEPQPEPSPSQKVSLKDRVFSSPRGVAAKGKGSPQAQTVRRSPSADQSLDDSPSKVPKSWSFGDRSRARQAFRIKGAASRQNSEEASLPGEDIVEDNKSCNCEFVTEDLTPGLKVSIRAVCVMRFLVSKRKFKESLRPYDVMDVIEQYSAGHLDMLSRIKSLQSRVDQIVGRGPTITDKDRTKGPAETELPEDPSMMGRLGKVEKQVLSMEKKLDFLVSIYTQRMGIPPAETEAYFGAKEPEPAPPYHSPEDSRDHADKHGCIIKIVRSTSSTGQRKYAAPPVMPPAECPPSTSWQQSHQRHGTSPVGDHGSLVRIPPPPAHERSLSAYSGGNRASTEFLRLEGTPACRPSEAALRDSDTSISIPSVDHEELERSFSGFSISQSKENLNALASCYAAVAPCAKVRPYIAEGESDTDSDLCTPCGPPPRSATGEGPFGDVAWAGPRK
Turning to `CCCCNC(=O)Nc1c(C)cc(SC#N)cc1C`, the outcome was inactive.

With `C/C(=N\NC(=O)c1ccoc1C)c1ccccc1O`, the outcome was inactive.

On to `CCN(CC(=O)NC(=O)NCc1ccccc1)Cc1nc2ccccc2c(=O)[nH]1`, for which the outcome was inactive.

As to `CCc1ccc(NC(=O)C(=O)NNC(=O)c2cccs2)cc1`, the outcome was inactive.

As to `N#Cc1c(-c2ccccc2)nc(SCc2cccc(C(F)(F)F)c2)[nH]c1=O`, the result was inactive.

For `Cc1ccc(/C=N/NC(=O)c2cc3ccccc3cc2O)o1`, the result was inactive.

Consider `COc1ccc(NC(=O)/C(Cl)=C(/Cl)S(=O)Cc2ccc(C)cc2)cn1` (configuration not stated), for which the outcome was inactive.

`FC(F)(F)c1cccc(NC(=S)Nc2cccc(Cl)c2)c1`: the outcome was inactive.

Consider `S=C(NCc1ccc(Cl)cc1)NC12CC3CC(CC(C3)C1)C2`, for which the outcome was inactive.

Take `O=C(NNC1=C(C(=O)C(F)(F)F)CCC1)c1ccncc1`: the result was inactive.

For `CC(C)(C)C1CCC(C(=O)NCC(c2cccs2)N2CCOCC2)CC1` (configuration not stated), the result was inactive.

For `CCn1c(=S)[nH]c2sc3c(c2c1=O)CCCCC3`, the result was inactive.

Take `Cc1[nH]n(-c2cccc(Cl)c2)c(=O)c1/C=N/n1c(C)nc2ccccc2c1=O`: the result was inactive.

For the compound `CCn1c2ccccc2c2cc(NC(=O)CNC)ccc21`, the outcome was inactive.

For `Cc1ccc(-n2nc3c(c2NC(=O)CCC2CCCCC2)CS(=O)C3)cc1` (configuration not stated), the result was inactive.

Regarding `O=C(Nc1ccc(Oc2ccccc2)cc1)c1ccco1`, the current increase over 3SD of negative controls (%), active compounds read high is 9.43% (active).

Turning to `Cc1cccc(NC(=O)CSC(N)=O)c1C`, the outcome was inactive.

Regarding `Cc1cccc(NC(=S)NC(=O)c2ccc(Br)o2)c1`, the result was inactive.

With `CCn1c(O)c(N=NC2=NC(=O)CS2)c2cc(C)ccc21`, the outcome was inactive.

`CC1=C/C(=N\OS(=O)(=O)c2ccccc2)C=CC1=O`: the result was inactive.

As for `CSc1nnc(NC(=O)c2nc(S(=O)(=O)Cc3ccc(C)cc3)ncc2Cl)s1`, the current increase over 3SD of negative controls (%), active compounds read high is 23.1% (active).

For `Oc1c(Cl)cc(Cl)cc1/C=N/c1ncn[nH]1`, the result was inactive.

For the compound `COc1cccc(NC(=O)C2C(c3ccccc3)C2(Cl)Cl)c1` (configuration not stated), the result was inactive.

Take `CCC1(C)Cc2c(sc3[nH]c(=S)n(Cc4ccccc4)c(=O)c23)CO1` (configuration not stated): the result was inactive.

As to `O=C(NCc1ccc2c(c1)OCO2)c1ccc(Cl)s1`, the result was inactive.

`CCOC(=O)c1c(NC(=S)NC)sc2c1CCCC2`: the outcome was inactive.

Turning to `CC(NC(=O)Nc1ccccc1)c1ccccc1` (configuration not stated), the outcome was inactive.

For the compound `CC(NC(=O)Nc1cccc([N+](=O)[O-])c1)c1ccc2c(c1)OCO2` (configuration not stated), the result was inactive.

Regarding `Cc1ccc(NC(=O)C2CC2c2ccccc2)cc1` (configuration not stated), the outcome was inactive.

On to `CS(=O)(=O)c1sc(C(=O)NC(=S)Nc2ccc(OC(F)(F)F)cc2)c2c1C=CCC2`, for which the result was inactive.

With `CCOC(=O)c1sc(=S)n2c1[nH]c(=O)c1ccc(C(=O)OC)cc12`, the outcome was inactive.

As to `CCC1(C)Cc2c(sc3nnn(CC(=O)Nc4ccc(Cl)cc4)c(=O)c23)CO1` (configuration not stated), the outcome was inactive.
